Source: PubChem BioAssay AID1159580 (chemical genetic matrix, 2015)
The campaign covered roughly 5,500 compounds. About 2,000 (36%) were called active. Inconclusive results (about 18%) are left out. Rule as the data show it: active = normalized growth mostly below about 0.91 (no sharp cut-off); inconclusive = no clear call, values can overlap the other calls; inactive = mostly above about 0.92. The list shows a part of the results.

Experiment: chemical genetic growth profiling, strain panel (AID 1159580);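 also: tested at 20 µM; growth read once vehicle control cultures reached saturation at 30 °C; 1 = growth at the plate median or of vehicle wells; lower values mean less growth of the strain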
Conditions: S. cerevisiae deletion strains, growth OD

Measured: normalized growth

O=c1c(O)c(-c2ccccc2)oc2cccc(O)c12
inactive: locus YDL005C, strain med2, hits give low values 0.997 | locus YDL040C, strain nat1, hits give low values 0.953 | locus YDR159W, strain sac3, hits give low values 0.89 | locus YDR195W, strain ref2 1.02 | locus YGL227W, strain vid30, hits give low values 0.929 | locus YHR013C, strain ard1, hits give low values 0.943 | locus YJL115W, strain asf1, hits give low values 0.906 | locus YKR091W, strain srl3, hits give low values 0.934 | locus YLR113W, strain HOG1, hits give low values 0.935 | locus YLR384C, strain iki3, hits give low values 0.922 | locus YMR125W, strain sto1, hits give low values 0.991 | locus YNL322C, strain KRE1 (second series), hits give low values 0.926 | locus YOR080W, strain dia2, hits give low values 0.925 | locus YPL106C, strain sse1, hits give low values 0.896 | locus YPL240C, strain hsp82, hits give low values 0.936 | locus YPL256C, strain CLN2, hits give low values 0.87
active: locus YAL021C, strain ccr4, hits give low values 0.725 | locus YAL026C, strain drs2, hits give low values 0.55 | locus YAL030W, strain snc1, hits give low values 0.881 | locus YBL061C, strain skt5, hits give low values 0.802 | locus YBR009C, strain hhf1, hits give low values 0.856 | locus YBR023C, strain chs3, hits give low values 0.666 | locus YBR171W, strain sec66, hits give low values 0.838 | locus YBR231C, strain swc5, hits give low values 0.733 | locus YBR279W, strain paf1, hits give low values 0.867 | locus YCL011C, strain gbp2, hits give low values 0.847 | locus YCL016C, strain dcc1, hits give low values 0.851 | locus YCL061C, strain MRC1, hits give low values 0.821 | locus YCL069W, strain vba3, hits give low values 0.816 | locus YCR088W, strain abp1, hits give low values 0.899 | locus YDR001C, strain nth1, hits give low values 0.891 | locus YDR069C, strain doa4, hits give low values 0.788 | locus YDR137W, strain rgp1, hits give low values 0.372 | locus YDR297W, strain sur2, hits give low values 0.919 | locus YDR334W, strain swr1, hits give low values 0.759 | locus YDR335W, strain msn5, hits give low values 0.852 | locus YDR392W, strain spt3, hits give low values 0.282 | locus YEL003W, strain gim4, hits give low values 0.875 | locus YEL037C, strain rad23, hits give low values 0.893 | locus YEL061C, strain CIN8 (second series), hits give low values 0.905 | locus YER015W, strain faa2, hits give low values 0.852 | locus YER016W, strain bim1, hits give low values 0.914 | locus YER111C, strain swi4, hits give low values 0.878 | locus YER155C, strain BEM2 (second series), hits give low values 0.751 | locus YFR010W, strain ubp6, hits give low values 0.726 | locus YGL167C, strain pmr1, hits give low values 0.886 | locus YGL173C, strain kem1, hits give low values 0.599 | locus YGL240W, strain doc1, hits give low values 0.739 | locus YGL253W, strain hxk2, hits give low values 0.621 | locus YHR027C, strain rpn1, hits give low values 0.751 | locus YHR030C, strain SLT2, hits give low values 0.72 | locus YHR079C, strain IRE1, hits give low values 0.839 | locus YHR142W, strain chs7, hits give low values 0.539 | locus YJL092W, strain hpr5, hits give low values 0.863 | locus YJL095W, strain BCK1 (second series), hits give low values 0.368 | locus YJL095W, strain BCK1, hits give low values 0.733 | locus YJL129C, strain trk1, hits give low values 0.673 | locus YJL154C, strain vps35, hits give low values 0.917 | locus YJL164C, strain tpk1, hits give low values 0.826 | locus YJL166W, strain qcr8, hits give low values 0.836 | locus YJL187C, strain SWE1, hits give low values 0.84 | locus YJR066W, strain TOR1, hits give low values 0.741 | locus YKL160W, strain elf1, hits give low values 0.881 | locus YKR026C, strain gcn3, hits give low values 0.917 | locus YLL001W, strain dnm1, hits give low values 0.826 | locus YLL026W, hits give low values 0.829 | locus YLL041C, strain sdh2, hits give low values 0.923 | locus YLR027C, strain aat2, hits give low values 0.842 | locus YLR221C, strain rsa3, hits give low values 0.815 | locus YLR258W, strain gsy2, hits give low values 0.84 | locus YLR262C, strain YPT6 (second series), hits give low values 0.304 | locus YLR320W, strain mms22, hits give low values 0.661 | locus YLR342W, strain FKS1, hits give low values 0.827 | locus YLR357W, strain rsc2, hits give low values 0.821 | locus YLR370C, strain arc18, hits give low values 0.789 | locus YML120C, strain ndi1, hits give low values 0.828 | locus YMR058W, strain fet3, hits give low values 0.206 | locus YMR129W, hits give low values 0.916 | locus YMR205C, strain PFK2, hits give low values 0.715 | locus YMR231W, strain pep5, hits give low values 0.304 | locus YNL071W, strain lat1, hits give low values 0.568 | locus YNL183C, strain NPR1, hits give low values 0.793 | locus YNL209W, strain ssb2, hits give low values 0.725 | locus YNL248C, strain rpa49, hits give low values 0.795 | locus YNR049C, strain mso1, hits give low values 0.89 | locus YOR001W, strain rrp6, hits give low values 0.818 | locus YOR070C, strain gyp1, hits give low values 0.835 | locus YOR083W, strain WHI5, hits give low values 0.826 | locus YOR106W, strain vam3, hits give low values 0.546 | locus YOR231W, strain MKK1, hits give low values 0.822 | locus YOR265W, strain rbl2, hits give low values 0.88 | locus YOR270C, strain vph1, hits give low values 0.445 | locus YOR290C, strain snf2, hits give low values 0.795 | locus YPL051W, strain arl3, hits give low values 0.696 | locus YPL078C, strain atp4, hits give low values 0.779
